SMILES strings stand for the structures.
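Note: KINOMEscan kinase panel screen.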

This test relates to FER. The settings on record: concentration: 1 μM, replicates: in singlicate; n = 1.
Turning to `CCS(=O)(=O)c1ccc(OC)c(Nc2nccc(-c3c(-c4cccc(NC(=O)c5c(F)cccc5F)c4)nn4ncccc34)n2)c1` [GSK326180], the “%Inh” value is 22%.

As for `COc1cc(Nc2nccc(-c3c(-c4cccc(NC(=O)c5c(F)cccc5F)c4)nn4ncccc34)n2)cc(OC)c1OC` [GSK327238], the “%Inh” value stood at 77%.

In the case of `COc1ccc(-c2coc3ccc(-c4nnc(SCc5ccc(OC)c(C(F)(F)F)c5)o4)cc23)cc1`, the “%Inh” value stood at 0%.

Turning to `Oc1cc(Nc2ccnc3cc(I)ccc23)ccc1F` [GW552771], the “%Inh” value is given as 11%.

For `O=c1[nH]cc(-c2ccc(N3CCOCC3)cc2)c2sc(-c3cn[nH]c3)cc12` [GSK2276055], the “%Inh” value is on record as 0%.

On to `FC(F)(F)c1ccc(/C=C/c2cncnc2Nc2ccc3[nH]c(Cc4ccccc4)nc3c2)cc1` [GW709199], for which the “%Inh” value is 0%.

As to `Nc1ncnc2c1nc(-c1ccccc1)n2-c1ccccc1` [SKF-97293], the “%Inh” value amounted to 8%.

With `Cn1cc(-c2ccc3c(c2)CCN3C(=O)Cc2cccc(Cl)c2)c2c(N)ncnc21` [GSK2606590], the “%Inh” value was found to be 35%.

`Cc1ccc(C(=O)Nc2ccc(Nc3ccnc4cc(-c5nccs5)ccc34)cc2O)cc1.Cl` [GW494702]: the “%Inh” value turned out to be 34%.

Regarding `COc1cc(Nc2ncc3c(C)nc(-c4cc5ccccc5[nH]4)n3n2)cc(OC)c1OC` [GW869516], the “%Inh” value is 0%.

Regarding `COc1ccc(CNC(=O)NC2CCN(c3ccnc(Nc4ccc(F)cc4)n3)CC2)cc1` [GSK1379788], the “%Inh” value came out at 17%.

With `CCn1c(-c2nonc2N)nc2c(C#CC(C)(C)O)nc(OC[C@H](N)c3ccccc3)cc21` [GSK943949], the “%Inh” value is 0%.

Take `Cl.c1ccc(-c2ccc3c(Nc4ccc5[nH]ncc5c4)ccnc3c2)nc1` [GW440137]: the “%Inh” value was 15%.

As for `COc1cccc(-c2ccc3c(NC(=O)C4CC4)n[nH]c3n2)c1` [SB-710903], the “%Inh” value is 0%.

In the case of `COc1cccc(C(=O)Nc2cccc(Oc3ccc4nc(NC(=O)C5CC5)cn4n3)c2)c1`, the “%Inh” value came out at 0%.

Take `CNC(=O)c1ccccc1Nc1nc(Nc2ccc(N3CCOCC3)cc2)ncc1Cl.Cl` [GSK1576028]: the “%Inh” value was determined as 97.7%.

As for `O=C(Nc1cccc(Oc2ccc3nc(NC(=O)C4CC4)cn3n2)c1)c1ccccc1C(F)(F)F`, the “%Inh” value is on record as 0%.

Turning to `Cc1ccc(S(=O)(=O)Nc2ccc(Nc3nccc(Nc4cccc5[nH]ncc45)n3)cc2)cc1` [GSK581271], the “%Inh” value was 7%.

For the molecule `Cc1cccc(NC(=O)Nc2ccc(Oc3ncnc4ccn(C)c34)cc2)c1`, the “%Inh” value was determined as 0%.

With `CC(=O)Nc1nc2cnc(Nc3cc(NC(=O)c4cccc(C5(C#N)CC5)c4Cl)ccc3C)nc2s1`, the “%Inh” value is reported as 0%.

Consider `COc1cccc(C2=C(Nc3ccc(Cl)c(C(=O)O)c3)C(=O)NC2=O)c1` [SB-390769], for which the “%Inh” value was 7%.

In the case of `CN(C)S(=O)(=O)c1cc(-c2ccc3nccc(-c4cccc(S(N)(=O)=O)c4)c3c2)cnc1N` [GSK1669921], the “%Inh” value stood at 5%.

Consider `O=C(Nc1ccccc1F)NC1CCN(c2ccnc(Nc3ccc(F)cc3)n2)CC1` [GSK1379800], for which the “%Inh” value is listed as 15%.

Regarding `O=C(Nc1n[nH]c2cc(-c3ccoc3)ccc12)C1CC1` [SB-738481], the “%Inh” value came out at 0%.

`CSc1cccc2c(-c3ccncn3)c(-c3ccc(F)cc3)nn12` [GW514786]: the “%Inh” value is recorded as 17%.

Take `CN(c1ccc(NC(=O)Nc2cc(C(F)(F)F)ccc2F)cc1)c1ccnc(Nc2ccc(S(N)(=O)=O)cc2)n1` [GW809893]: the “%Inh” value was 84%.

Take `O=C(Nc1cccc(-c2nn3ncccc3c2-c2ccnc(Nc3ccccc3)n2)c1)c1c(F)cccc1F` [GSK198271]: the “%Inh” value is recorded as 45%.

Consider `c1ccc(-c2n[nH]cc2Nc2ccnc3ccccc23)nc1` [GW694077], for which the “%Inh” value is 0%.

As to `Cl.Cl.NCC(C(=O)Nc1cc(Br)c(-c2ccnc3[nH]ccc23)s1)c1ccccc1` (stereo not drawn) [GSK1269851], the “%Inh” value is given as 18%.

Consider `O=C(Nc1cccc(-c2nn3ccccc3c2-c2ccnc(Nc3cccc(C(F)(F)F)c3)n2)c1)c1c(F)cccc1F` [GSK292658], for which the “%Inh” value is 3%.

As to `Cc1ccc(C)c(NC(=O)NC2CCN(c3ccnc(Nc4ccc(F)cc4)n3)C2)c1` (stereo not drawn) [GSK1379720], the “%Inh” value came out at 2%.

With `COCCOCCOc1cc2ncc3c4ccc(C#N)cc4[nH]c3c2cc1OC`, the “%Inh” value is on record as 0%.

Regarding `CN1CCN(Cc2cccc(-c3ccc4c(Nc5ccc(Oc6ccccc6)cc5)ccnc4c3)c2)CC1` [GW578342], the “%Inh” value is 4%.
